Laboratory results: PubChem BioAssay (Tox21)
Results filed as inconclusive are left out. The source made the active and inactive calls. Unless noted, the call rests on the fitted dose curve; in most records, active means well fitted curve in the direction sought with a large enough effect in the repeat runs; inconclusive means weak or mixed curves; inactive means no such curve, though single readings can be large; an effect the other way counts as inactive or inconclusive.

What was measured:
[1] = qHTS assay for small molecules that induce genotoxicity in human embryonic kidney cells expressing luciferase-tagged ATAD5 (AID 651632); further: nearly all actives have a fitted effect of over 15% in size
In short: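 HEK293T cells carrying a luciferase reporter tagged to ATAD5 were exposed to compound or DMSO vehicle for 16 hr at 37C, 5% CO2. Amplite was added, and after 30 min at room temperature luciferase activity was read as a marker of ATAD5 induction.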

[2] = qHTS assay for small molecule agonists of the p53 signaling pathway - cell viability (AID 651633; calls by dose curve;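 further: p53RE-bla HCT reporter cells with a stable beta-lactamase p53 reporter; series mostly up to about 83 µM; nearly all actives have a fitted effect of over 30% in size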)
In short: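 p53RE-bla cells were treated with compound for 16 hours at 37 C. Cytotoxicity was then measured as CellTiter-Glo luminescence after 30 min at room temperature.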

[3] = qHTS assay for small molecules that induce genotoxicity in human embryonic kidney cells expressing luciferase-tagged ATAD5 - cell viability (AID 651634; calls by dose curve; further: nearly all actives have a fitted effect of over 25% in size)
In short: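 HEK293T cells expressing luciferase-tagged ATAD5 were exposed to compound or DMSO for 15.5 hr at 37C, 5% CO2. Viability was then read as live-cell protease activity by CellTiter-Fluor fluorescence after 30 min at 37C.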

[4] = qHTS assay for small molecule disruptors of the mitochondrial membrane potential - cell viability (AID 720634; calls by dose curve;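 further: human HepG2 liver cancer cells; series mostly up to about 83 µM; nearly all actives have a fitted effect of over 20% in size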)
In short: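 HepG2 cells seeded overnight at 37 C, then exposed to compound or DMSO for 1 hr at 37 C, 5% CO2. m-MPI dye added, then CellTiter-Glo for 30 min at room temperature; viability read as ATP luminescence.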

[5] = qHTS assay to test for compound auto fluorescence at 590 nm (red) in HepG2 cells (AID 720674)
In short: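 HepG2 cells, 2,000 per well in MEM with 10% FBS, attached overnight at 37 C, then got 23 nL compound or DMSO. After 1 hr at 37 C, 5% CO2, red fluorescence was read at 540/590 nm against Rose Bengal sodium as reference.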

[6] = qHTS assay to test for compound auto fluorescence at 535 nm (green) in HepG2 cells (AID 720675)
[7] = qHTS assay to test for compound auto fluorescence at 460 nm (blue) in HEK293 cells (AID 720678)
In short: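 Auto fluorescence in the blue band was quantified as triamterene equivalency. HEK293 cells were seeded at 2,000/well, dosed after a 4-5 hr attachment, and kept overnight at 37C before the 405/460 nm reading.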

[8] = qHTS assay to test for compound auto fluorescence at 590 nm (red) in HEK293 cells (AID 720679)
In short: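 Autofluorescence equivalency to Rose Bengal sodium, 540/590nm, in HEK293 cells exposed overnight to 23 nL compound per well.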

[9] = qHTS assay to test for compound auto fluorescence at 535 nm (green) in HEK293 cells (AID 720680)
[10] = qHTS assay to test for compound auto fluorescence at 460 nm (blue) in HEK293 cell free culture (AID 720681)
In short: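 Compounds were added to cell-free DMEM with 10% FBS and fluorescence read directly. The blue channel used 405 nm excitation and 460 nm emission, with triamterene as the reference fluorophore.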

[11] = qHTS assay to test for compound auto fluorescence at 535 nm (green) in HEK293 cell free culture (AID 720682)
In short: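 Green-channel intensity (Ex/Em 485/535 nm) was recorded from compound-treated wells containing only DMEM with 10% FBS. Fluorescein provided the equivalency standard.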

[12] = qHTS assay to test for compound auto fluorescence at 590 nm (red) in HepG2 cell free culture (AID 720684)
In short: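 Compound was pinned into wells holding MEM with 10% FBS and no cells, and red fluorescence was read at Ex/Em 540/590 nm. Signal is expressed as auto fluorescence equivalency relative to Rose Bengal sodium.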

[13] = qHTS assay to test for compound auto fluorescence at 460 nm (blue) in HepG2 cell free culture (AID 720685)
In short: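 Compound (23 nL) or DMSO pinned into cell-free MEM with 10% FBS; blue fluorescence read at 405/460 nm excitation/emission, expressed as auto-fluorescence equivalency to triamterene.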

[14] = qHTS assay to test for compound auto fluorescence at 535 nm (green) in HepG2 cell free culture (AID 720686)
[15] = qHTS assay to test for compound auto fluorescence at 590 nm (red) in HEK293 cell free culture (AID 720683)
In short: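 Cell-free wells of DMEM with 10% FBS received compound, and intrinsic fluorescence was read at excitation/emission 540/590 nm. Values expressed as equivalence to Rose Bengal sodium.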

[16] = qHTS assay for small molecule disruptors of the mitochondrial membrane potential (AID 720635)
In short: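 HepG2 cells exposed to compound 1 hr at 37C, then Mito-MPS dye 30 min. Ratio read of aggregate (540/590 nm) versus monomer (490/535 nm) fluorescence.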

[17] = qHTS assay to test for compound auto fluorescence at 460 nm (blue) in HepG2 cells (AID 720687)
In short: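 HepG2 cells in MEM with 10% FBS, attached overnight at 37 C, were exposed to compound or DMSO for 1 hr at 37 C, 5% CO2. Blue fluorescence was read at 405/460 nm, with triamterene as reference fluorophore.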

[18] = target: Glucocorticoid receptor (Homo sapiens) (UniProt P04150); test: qHTS assay to identify small molecule agonists of the glucocorticoid receptor (GR) signaling pathway (AID 720691; active means well fitted activation curve with a large enough effect in the signal ratio in the repeat runs, not every such curve was filed as active; the % refers to the signal ratio)
In short: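 GR-bla HeLa cells (beta-lactamase reporter under glucocorticoid response element) were plated 4 h at 37 C/5% CO2, given compounds in DMSO, and incubated 18 h at 37 C. LiveBLAzer B/G FRET substrate was added for 2 h at room temperature, then fluorescence intensity read.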

[19] = target: Glucocorticoid receptor (Homo sapiens) (UniProt P04150); test: qHTS assay to identify small molecule antagonists of the glucocorticoid receptor (GR) signaling pathway (AID 720692; active means well fitted inhibition curve with a large enough effect in the signal ratio in the repeat runs, not every such curve was filed as active; the % refers to the signal ratio)
In short: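 GR-bla HeLa cells (beta-lactamase reporter under glucocorticoid response element) were pre-plated 4 h at 37 C, treated with compounds plus 5 nM dexamethasone (final) for 18 h, then read by LiveBLAzer B/G FRET fluorescence after 2 h.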

[20] = qHTS assay for small molecule agonists of the p53 signaling pathway (AID 651631; calls by dose curve; further: nearly all actives have a fitted effect of over 15% in size)
In short: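 We treat p53RE-bla HCT-116 cells with compounds for 16 h at 37 °C, add LiveBLAzer B/G FRET substrate for 2 h at room temperature, and measure fluorescence intensity.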

Measured: Potency

Glucocorticoid receptor (Homo sapiens), sequence (P04150 whole entry, looked up): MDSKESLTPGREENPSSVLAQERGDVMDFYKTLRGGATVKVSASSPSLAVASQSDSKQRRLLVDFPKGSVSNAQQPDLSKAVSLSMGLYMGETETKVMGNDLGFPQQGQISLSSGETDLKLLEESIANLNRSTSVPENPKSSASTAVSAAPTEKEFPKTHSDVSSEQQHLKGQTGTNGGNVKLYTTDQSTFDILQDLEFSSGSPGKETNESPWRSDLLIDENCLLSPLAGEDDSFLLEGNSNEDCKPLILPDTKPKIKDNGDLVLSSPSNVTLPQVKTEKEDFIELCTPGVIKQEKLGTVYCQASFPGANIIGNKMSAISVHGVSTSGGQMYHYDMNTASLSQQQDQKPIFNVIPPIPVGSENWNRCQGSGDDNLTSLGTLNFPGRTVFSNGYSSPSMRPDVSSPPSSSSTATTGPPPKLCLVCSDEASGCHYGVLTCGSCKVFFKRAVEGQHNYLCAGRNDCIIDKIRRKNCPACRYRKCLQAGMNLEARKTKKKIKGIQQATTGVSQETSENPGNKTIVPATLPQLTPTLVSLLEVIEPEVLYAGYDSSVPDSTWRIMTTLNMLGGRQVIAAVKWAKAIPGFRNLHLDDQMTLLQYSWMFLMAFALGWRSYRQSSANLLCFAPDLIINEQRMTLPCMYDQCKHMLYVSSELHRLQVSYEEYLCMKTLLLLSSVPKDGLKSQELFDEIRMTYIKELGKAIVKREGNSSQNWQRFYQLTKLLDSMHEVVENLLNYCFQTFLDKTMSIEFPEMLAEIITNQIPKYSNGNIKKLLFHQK

O=C(CCN1CCN(CCO)CC1)N1c2ccccc2Sc2ccc(C(F)(F)F)cc21
not listed: [15] | [16] | [17] | [18] | [19] | [20]
inactive: all other assays above

CC(C)(C)c1cc(CCC(=O)NN)cc(C(C)(C)C)c1O
not listed: [16] | [17] | [18] | [19] | [20]
inactive: all other assays above

C=C(C)C(=O)OCCOP(=O)(O)OCCOC(=O)C(=C)C
not listed: [6] | [20]
inactive: all other assays above

On1nnc2ccccc21
not listed: [1] | [3] | [4] | [14] | [19]
inactive: all other assays above

COc1ccc(OC)c(Cl)c1
not listed: [11] | [16] | [18] | [19] | [20]
inactive: all other assays above

BrCc1cccc(Oc2ccccc2)c1
not listed: [15] | [16] | [19] | [20]
inactive: all other assays above

CCCCCCCCSCC
not listed: [16] | [19] | [20]
inactive: all other assays above
